Assay results published in PubChem BioAssay AID2284132 (EPA ToxCast).
Records with an inconclusive call do not appear. The source made the active and inactive calls. How the source made its calls: active means hit-call score of the fitted dose curve at least 0.9, where 1 is the maximum; inconclusive means response in the unintended direction; inactive means score below 0.9.

The compounds below were run against human SGK1 AGC Kinase, SGK1 (gene 6446) (UniProt O00141) (assay: ERF_FR_ENZ_hSGK1: Eurofins (ERF) Enzymatic Radiometric [Km ATP] KinaseProfiler LeadHunter Assay for human SGK1 AGC Kinase).
Sequence of human SGK1 AGC Kinase, SGK1 (gene 6446) (O00141 whole entry, looked up): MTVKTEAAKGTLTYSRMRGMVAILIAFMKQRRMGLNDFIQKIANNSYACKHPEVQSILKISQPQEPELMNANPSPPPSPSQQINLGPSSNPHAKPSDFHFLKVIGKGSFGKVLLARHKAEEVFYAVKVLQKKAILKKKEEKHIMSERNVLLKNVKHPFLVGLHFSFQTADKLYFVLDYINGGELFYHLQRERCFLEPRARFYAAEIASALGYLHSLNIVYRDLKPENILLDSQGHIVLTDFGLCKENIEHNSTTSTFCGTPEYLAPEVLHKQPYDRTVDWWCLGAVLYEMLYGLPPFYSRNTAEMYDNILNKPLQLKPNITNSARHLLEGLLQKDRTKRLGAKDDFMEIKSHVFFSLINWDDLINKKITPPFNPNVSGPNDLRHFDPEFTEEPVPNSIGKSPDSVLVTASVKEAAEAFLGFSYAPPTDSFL
Method: ERF_FR_ENZ_hSGK1 is a biochemical, single-readout assay that uses extracted gene-proteins in a cell-free assay. Measurements were taken 0.5 hour after chemical dosing in a 96-well plate. See SGK1 Human AGC Kinase Enzymatic LANCE Assay [Km ATP], Cerep.ERF_FR_ENZ_hSGK1 is an assay component calculated from the ERF_FR_ENZ_hSGK1 assay. It is designed to measure enzyme activity using a type of enzyme reporter as detected by fluorescence intensity with LANCE technology.Data from the assay component ERF_FR_ENZ_hSGK1 was analyzed at the assay endpoint, ERF_FR_ENZ_hSGK1, in the positive analysis fitting direction relative to DMSO as the negative control and baseline of activity. Using a type of enzyme reporter, loss-of-signal activity can be used to understand changes in enzymatic activity as they relate to gene SGK1. To generalize the intended target to other relatable targets, this assay endpoint is annotated to the kinase intended target family, where the subfamily is serine/threonine kinase.
SGK (h) is incubated with 8 mM MOPS pH 7.0, 0.2 mM EDTA, 30 uM […], 10 mM MgAcetate and [g- 33P]-ATP (specific activity and concentration as required). The reaction is initiated by the addition of the Mg/ATP mix. After incubation for 40 minutes at room temperature, the reaction is stopped by the addition of phosphoric acid to a concentration of 0.5%. […]
O=C(/C=C/c1ccc(O)cc1)CC(=O)/C=C/c1ccc(O)cc1 was tested, and the outcome was “inactive”.
